The structures appear in SMILES notation. This is part of a sample that, as a whole, favours compounds with a hit. Of some 83,000 tested, about 20% had one in any assay.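 Single-dose data. Exposure time 48 hours. Values below 10 considered active.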 Activity calls are given as the source filed them.

The test system of the first assay is HS 578T breast. Description: NCI-60 one-dose screen, 48 h (100 = growth as untreated, 0 = no growth, -100 = all killed). To be noted: 10 µM unless noted.
On to `CCOC(=O)c1c(C)c2c(n1Cc1ccccc1)CSCC2=O`, for which the growth is 46.8% [100 µM] (inactive).

On to `O=C(CN1CCN(c2cc3c(cc2F)c(=O)c(C(=O)O)cn3C2CC2)CC1)N/N=C/c1ccco1`, for which the growth was 95.5% (inactive).

For `Clc1ccc(-c2cc(-c3ccccc3)nc(NCCNc3ccnc4cc(Cl)ccc34)n2)cc1`, the growth was -17.5% (active).

Turning to `N#C/C(=C\C=C\c1ccc(-c2cc(Cl)ccc2Cl)o1)c1nc2ccccc2s1`, the growth was 100% (inactive).

With `COc1cc(OC)c(C(=O)C(CN(C)C)CN(C)C)cc1OC`, the growth is 108% (inactive).

As to `CCn1cc(CNc2ccc(C(=O)Nc3cc4cc(OC)c(OC)cc4c(C)n3)cc2)cn1`, the growth was 70.3% (inactive).

Consider `N#Cc1c(-c2ccccc2)nc(SCc2nnc(-c3ccc(Cl)cc3)o2)[nH]c1=O`, for which the growth was 93.8% (inactive).

On to `O=P(O)(O)OCC1OC(n2cnc3c(NCc4ccco4)ncnc32)C(O)C1O` (stereo not given), for which the growth is 32.5% (inactive).

`CCN(CC)CCCN1C(=O)c2c(c(C)c3c(oc4ccc(O)cc43)c2C)C1=O`: the growth is 81.2% (inactive).

As for `O=[N+]([O-])c1ccc(-c2cn3nc(-c4c[nH]c5ccccc45)sc3n2)cc1`, the growth is 99.9% (inactive).

For the molecule `Cc1nc2ccccc2c(/C=C/c2ccccc2)c1C(=O)/C=C/c1ccccc1`, the growth was 41.9% (inactive).

As to `O=C1Nc2c(C(=O)O)cccc2/C1=N/c1n[nH]c(=S)s1`, the growth is 87% (inactive).

In the case of `CC(=O)Oc1ccc(OC(C)=O)c2ccccc12`, the growth is 109% (inactive).

For the molecule `COC(=O)/C=C1/SC(=Nc2ccc([N+](=O)[O-])cc2)N(CCc2c[nH]c3ccc(O)cc23)C1=O`, the growth was 47.5% (inactive).

On to `[2H]C([2H])([2H])Oc1ccc(F)cc1/C=C/C(=O)/C=C(/C=C/c1cc(F)ccc1OC([2H])([2H])[2H])OB(F)F`, for which the growth was 91.9% (inactive).

For `Nc1c(C(=O)Nc2cccc(Cl)c2)sc2nc3c(cc12)CCCC3`, the growth was 97.7% (inactive).

On to `NS(=O)(=O)c1ccc(C(=O)NN2C(=O)c3c(Br)c(Br)c(Br)c(Br)c3C2=O)cc1`, for which the growth was 94.6% (inactive).

Regarding `Cc1c(Cl)cccc1C(=O)Nc1nc2c(s1)CN(C(=O)c1ccc(C(F)(F)F)cc1)CC2`, the growth was 26.8% (inactive).

As for `CCCCCN(CCCCC)CC(O)c1cc(C)c2ccc3cc(C(C)C)ccc3c2c1` (stereo not given), the growth is -24% (active).

In the case of `CCC1S/C(=N\N=C(\C)c2cc3cc(Cl)ccc3o2)N(c2ccccc2)C1=O` (stereo not given), the growth was 52.4% (inactive).

As to `CN1C(=O)/C(=C/c2ccc(C(=O)Nc3ncc(Cc4cccc(Cl)c4)s3)cc2)SC1=S`, the growth was 74.6% (inactive).

Regarding `O=C(NCc1cccc(CNC(=O)Nc2nc3ccccc3[nH]2)c1)Nc1nc2ccccc2[nH]1`, the growth was -15.3% (active).

Regarding `COc1ccc(Cn2cc3c(c2-c2ccccc2)CCc2cnoc2-3)cc1`, the growth is 9.15% (active).

In the case of `Cc1ccc(CNc2c3ccccc3nc3ccccc23)cc1`, the growth is 38.5% (inactive).

In the case of `FC(F)(F)c1ccc(Cn2cc(CSc3nc4ccccc4s3)nn2)cc1`, the growth was 88.6% (inactive).

Consider `COc1cc(OC)c2sc(-c3ccc(-n4cncc4-c4cc(OC)c(OC)c(OC)c4)cc3)nc2c1`, for which the growth is 62.2% (inactive).

In the case of `C#CCn1cnc2cnc(Nc3cccc(NC(=O)C=C)c3)nc21`, the growth is 74.5% [6.25 µM] (inactive).

Regarding `CC(=O)/C(=C/c1ccc([N+](=O)[O-])cc1)C(=O)c1ccccc1`, the growth was 92.3% (inactive).

In the case of `CCOC(=O)/C=C1\S/C(=N\Nc2cc(=O)[nH]c3ccccc23)N(c2ccccc2)C1=O`, the growth is 101% (inactive).

On to `Cc1ccc(/C=C/C(=O)c2ccc(-n3cc(CN4CCN(c5cc6c(cc5F)c(=O)c(C(=O)O)cn6C5CC5)CC4)nn3)cc2)cc1`, for which the growth was 80.5% (inactive).

For a further assay, the system named is NCI/ADR-RES ovarian. Described as above. Particulars: 10 µM unless noted.
Take `CC(=O)OC[C@]12CC[C@@H]([C@@H](C)c3nnc(-c4ccncc4)o3)[C@@H]1[C@H]1CC[C@@H]3[C@@]4(C)CC[C@H](OC(C)=O)C(C)(C)[C@@H]4CC[C@@]3(C)[C@]1(C)CC2`: the growth is 90.6% (inactive).

As for `CCN(CC)c1ccc(/C=N/NC(=O)Cc2ccc(Nc3ccnc(C(F)(F)F)c3)cc2)c(O)c1`, the growth was 18.3% (inactive).

On to `Cc1cc2c(cc1C)N(C(=O)CCl)CC(=O)N2`, for which the growth is 62.4% (inactive).

For the molecule `C#CC#CC#CC#CC#CC#CC#CC#CC[C@@H]1OC[C@@H](COC(=O)O[C@@H](C(=O)O[C@H]2C[C@@]3(O)[C@@H](OC(=O)c4ccccc4)[C@@H]4[C@]5(OC(C)=O)CO[C@@H]5C[C@H](O)[C@@]4(C)C(=O)[C@H](OC(C)=O)C(=C2C)C3(C)C)[C@@H](NC(=O)c2ccccc2)c2ccccc2)O1`, the growth is 62.5% (inactive).

For `CCN1C(=O)N(CC)C2C1NN=c1s/c(=C\c3cnc(C)n3C)c(=O)n12` (stereo not given), the growth is 75.4% (inactive).

Regarding `C/C=C(\C)C(=O)N[C@H]1C(O)C[C@]2(C)C3CC[C@@]4(C)C(CC[C@@H]4C(C)N(C)C)C3CCC2C1O` (stereo not given in full), the growth was 81.3% (inactive).

In the case of `C#Cc1cccc(Nc2nc(C)nc3cc(NC(=O)CCl)ccc23)c1`, the growth is -22% (active).

As to `CSc1nn2c(-c3ccc4ccccc4c3)ccnc2c1C#N`, the growth is 2.07% (active).

`CCN(CC)CCCOc1ccc2ncnc(Nc3ccc(Oc4cccc(C(F)(F)F)c4)c(Cl)c3)c2c1`: the growth is 2.21% (active).

Regarding `O=C1/C(=C\c2ccccn2)c2ccccc2N1c1c(Cl)cccc1Cl`, the growth is -26.7% (active).

For `CCOC(=O)c1c(C)c2c(n1Cc1ccccc1)CSCC2=O`, the growth was -5.65% [100 µM] (active).

Turning to `O=C(CN1CCN(c2cc3c(cc2F)c(=O)c(C(=O)O)cn3C2CC2)CC1)N/N=C/c1ccco1`, the growth is 103% (inactive).

For the molecule `Clc1ccc(-c2cc(-c3ccccc3)nc(NCCNc3ccnc4cc(Cl)ccc34)n2)cc1`, the growth is -63.4% (active).

With `N#C/C(=C\C=C\c1ccc(-c2cc(Cl)ccc2Cl)o1)c1nc2ccccc2s1`, the growth is 100% (inactive).

With `COc1cc(OC)c(C(=O)C(CN(C)C)CN(C)C)cc1OC`, the growth was 94.3% (inactive).

As to `CCn1cc(CNc2ccc(C(=O)Nc3cc4cc(OC)c(OC)cc4c(C)n3)cc2)cn1`, the growth is 35.5% (inactive).

As to `N#Cc1c(-c2ccccc2)nc(SCc2nnc(-c3ccc(Cl)cc3)o2)[nH]c1=O`, the growth was 93.3% (inactive).

In the case of `O=P(O)(O)OCC1OC(n2cnc3c(NCc4ccco4)ncnc32)C(O)C1O` (stereo not given), the growth is 19.5% (inactive).

Consider `CCN(CC)CCCN1C(=O)c2c(c(C)c3c(oc4ccc(O)cc43)c2C)C1=O`, for which the growth is -62.9% (active).

With `O=[N+]([O-])c1ccc(-c2cn3nc(-c4c[nH]c5ccccc45)sc3n2)cc1`, the growth was 99.3% (inactive).

Consider `Cc1nc2ccccc2c(/C=C/c2ccccc2)c1C(=O)/C=C/c1ccccc1`, for which the growth was 7.26% (active).

For `O=C1Nc2c(C(=O)O)cccc2/C1=N/c1n[nH]c(=S)s1`, the growth was 101% (inactive).

With `CC(=O)Oc1ccc(OC(C)=O)c2ccccc12`, the growth is 64.5% (inactive).

For `COC(=O)/C=C1/SC(=Nc2ccc([N+](=O)[O-])cc2)N(CCc2c[nH]c3ccc(O)cc23)C1=O`, the growth is 43.9% (inactive).

For `[2H]C([2H])([2H])Oc1ccc(F)cc1/C=C/C(=O)/C=C(/C=C/c1cc(F)ccc1OC([2H])([2H])[2H])OB(F)F`, the growth was 76.5% (inactive).

For `Nc1c(C(=O)Nc2cccc(Cl)c2)sc2nc3c(cc12)CCCC3`, the growth is 101% (inactive).

`NS(=O)(=O)c1ccc(C(=O)NN2C(=O)c3c(Br)c(Br)c(Br)c(Br)c3C2=O)cc1`: the growth is 110% (inactive).

As for `Cc1c(Cl)cccc1C(=O)Nc1nc2c(s1)CN(C(=O)c1ccc(C(F)(F)F)cc1)CC2`, the growth was 5.22% (active).

As for `CCCCCN(CCCCC)CC(O)c1cc(C)c2ccc3cc(C(C)C)ccc3c2c1` (stereo not given), the growth was -54.6% (active).

As for `CCC1S/C(=N\N=C(\C)c2cc3cc(Cl)ccc3o2)N(c2ccccc2)C1=O` (stereo not given), the growth was 90.8% (inactive).

For `CN1C(=O)/C(=C/c2ccc(C(=O)Nc3ncc(Cc4cccc(Cl)c4)s3)cc2)SC1=S`, the growth is 56.9% (inactive).

Regarding `O=C(NCc1cccc(CNC(=O)Nc2nc3ccccc3[nH]2)c1)Nc1nc2ccccc2[nH]1`, the growth is 83.3% (inactive).

Turning to `COc1ccc(Cn2cc3c(c2-c2ccccc2)CCc2cnoc2-3)cc1`, the growth is 4.47% (active).

For the molecule `Cc1ccc(CNc2c3ccccc3nc3ccccc23)cc1`, the growth is 26.1% (inactive).

Turning to `FC(F)(F)c1ccc(Cn2cc(CSc3nc4ccccc4s3)nn2)cc1`, the growth was 95.7% (inactive).

As to `COc1cc(OC)c2sc(-c3ccc(-n4cncc4-c4cc(OC)c(OC)c(OC)c4)cc3)nc2c1`, the growth is 60.6% (inactive).

With `C#CCn1cnc2cnc(Nc3cccc(NC(=O)C=C)c3)nc21`, the growth was 98.6% [6.25 µM] (inactive).

On to `CC(=O)/C(=C/c1ccc([N+](=O)[O-])cc1)C(=O)c1ccccc1`, for which the growth was 83.7% (inactive).

In the case of `CCOC(=O)/C=C1\S/C(=N\Nc2cc(=O)[nH]c3ccccc23)N(c2ccccc2)C1=O`, the growth was 101% (inactive).

As for `Cc1ccc(/C=C/C(=O)c2ccc(-n3cc(CN4CCN(c5cc6c(cc5F)c(=O)c(C(=O)O)cn6C5CC5)CC4)nn3)cc2)cc1`, the growth was 103% (inactive).

The values are drawn from PubChem BioAssay (NCI).
